Results on 15 compounds are retold here after PubChem BioAssay (NCI).

Values joined by “and” are separate entries in the source; they are usually repeats but may differ in a detail not shown here. Identical values can stand only once. This is part of a sample that, as a whole, favours compounds with a hit. Of some 83,000 tested, about 20% had one in any assay.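 Percent growth is the endpoint: 0 to 100 indicates growth inhibition (40 means 60% inhibition), 0 means no net growth, and negative values indicate cell death.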 Active and inactive are the calls of the source. Rule for the calls: active = growth percent below 10; inactive = the rest.

Common to all, as to assay: NCI-60 one-dose screen, 48 h (100 = growth as untreated, 0 = no growth, -100 = all killed)
The subject of experiment [1] is OVCAR-5 ovarian.
The test system of experiment [2] is OVCAR-4 ovarian.
The subject of experiment [3] is SK-OV-3 ovarian.
Experiment [4] deals with OVCAR-3 ovarian.
Experiment [5] deals with NCI/ADR-RES ovarian.
Experiment [6] relates to T-47D breast.
The test system of experiment [7] is BT-549 breast.
Experiment [8] deals with SW-620 colon.
Experiment [9] deals with HCT-116 colon.
Experiment [10] relates to MCF7 breast.

As for `CC[n+]1c(-c2ccccc2)c2cc(N)ccc2c2ccc(N)cc21`, the growth in experiment [1] (10 µM unless noted) is 49.4% (inactive); in [2] (10 µM unless noted), 11.6% (inactive); in experiment [3] (10 µM unless noted), 47.3% (inactive); in experiment [4] (10 µM unless noted) it was -0.305% (active); in [5] (10 µM unless noted) it was 87.6% (inactive); in experiment [6] (10 µM unless noted), 11.2% (inactive). The results for the growth in experiment [7] (10 µM unless noted), in [8] (10 µM unless noted) and in experiment [9] (10 µM unless noted) were -35.7% (active), 17.9% (inactive) and 13.8% (inactive), respectively.

Regarding `S=C(SSC(=S)N1CCCCC1)N1CCCCC1`, the growth is 114% (inactive) in [1] (10 µM); -85.8% (active) in experiment [1] (100 µM); 85.2% (inactive) in [2] (10 µM); -51.1% (active) in [2] (100 µM); 110% (inactive) in experiment [3] (10 µM); 45.7% (inactive) in experiment [3] (100 µM). Moreover, the growth in experiment [4] (10 µM) is 105% (inactive); in experiment [4] (100 µM), -68.7% (active); in [5] (10 µM), 97.7% (inactive); in experiment [5] (100 µM) it was 2.3% (active); in experiment [6] (10 µM), 100% (inactive); in [6] (100 µM), -28.4% (active). The growth in experiment [7] (10 µM) is 92% (inactive); in experiment [7] (100 µM), -1.94% (active); in [8] (10 µM) it was 95.3% (inactive); in experiment [8] (100 µM), -55.7% (active); in [10] (10 µM), 80.1% (inactive); in experiment [10] (100 µM), -46.8% (active). Further, the growth in experiment [9] (10 µM) was 85.3% (inactive); in experiment [9] (100 µM), -76.4% (active).

Consider `CC[C@@]1(O)C[C@H](OC2CC(N(C)C)C(OC3CC(O)C(OC4CCC(=O)C(C)O4)C(C)O3)C(C)O2)c2c(cc3c(c2O)C(=O)c2c(O)ccc(O)c2C3=O)[C@H]1C(=O)OC` (stereo partly drawn), for which the growth in experiment [1] (10 µM unless noted) is 1.64% (active); in experiment [2] (10 µM unless noted), -36.5% (active); in experiment [3] (10 µM unless noted), 33.1% (inactive); in experiment [4] (10 µM unless noted), 0.51% (active); in experiment [5] (10 µM unless noted), 11% (inactive); in experiment [6] (10 µM unless noted), 18% (inactive). Moreover, the growth in experiment [7] (10 µM unless noted) was -4.5% (active); in experiment [8] (10 µM unless noted) it was -1.19% (active); in [10] (10 µM), 0.371% (active); in experiment [9] (10 µM unless noted), -58.7% (active).

Regarding `Oc1cc[c]([Hg][Cl])cc1`, the growth in experiment [1] (10 µM unless noted) is 116% (inactive); in experiment [2] (10 µM unless noted), 100% (inactive); in experiment [3] (10 µM unless noted), 135% (inactive); in experiment [4] (10 µM unless noted) it was 91% (inactive); in experiment [5] (10 µM unless noted) it was 107% (inactive); in experiment [7] (10 µM unless noted), 128% (inactive). Moreover, the growth in experiment [8] (10 µM unless noted) was 105% (inactive); in experiment [10] (10 µM), 50.5% (inactive); in experiment [9] (10 µM unless noted), 91% (inactive).

Turning to `CC1=C2C(=O)[C@H]3[C@@H](CC=C4C[C@@H](O)CC[C@@]43C)[C@@H]2CC[C@]12O[C@@H]1C[C@H](C)CN[C@H]1[C@H]2C`, the growth is 94% (inactive) in [1] (10 µM unless noted); 96.3% (inactive) in [2] (10 µM unless noted); 101% (inactive) in [3] (10 µM unless noted); 140% (inactive) in experiment [4] (10 µM unless noted); 101% (inactive) in experiment [5] (10 µM unless noted); 107% (inactive) in experiment [6] (10 µM unless noted). Further, the growth in [8] (10 µM unless noted) was 99.2% (inactive); in experiment [10] (10 µM), 91.6% (inactive); in experiment [9] (10 µM unless noted), 45.5% (inactive).

In the case of `CCCCCCCCCCCC1CCCC(C)N1` (stereo not drawn), the growth in experiment [1] (10 µM unless noted) was 88.8% (inactive); in experiment [2] (10 µM unless noted), 85.5% (inactive); in [3] (10 µM unless noted), 121% (inactive); in experiment [4] (10 µM unless noted) it was 90.9% (inactive); in experiment [5] (10 µM unless noted) it was 82.7% (inactive); in experiment [6] (10 µM unless noted), 102% (inactive). In addition, the growth in experiment [8] (10 µM unless noted) is 49.4% (inactive); in experiment [10] (10 µM), 44.1% (inactive); in experiment [9] (10 µM unless noted), 65% (inactive).

Turning to `CCOC(=O)C(NC(=O)C(Cc1ccc(N(CCCl)CCCl)cc1)NC(C)=O)C(C)C` (stereo not drawn), the growth in experiment [1] (10 µM unless noted) was 105% (inactive); in [2] (10 µM unless noted) it was 96.4% (inactive); in experiment [3] (10 µM unless noted), 82.5% (inactive); in [4] (10 µM unless noted), 92.5% (inactive); in experiment [5] (10 µM unless noted), 88% (inactive); in [6] (10 µM unless noted) it was 74.5% (inactive). Also, the growth in experiment [7] (10 µM unless noted) was 87% (inactive); in [8] (10 µM unless noted) it was 69.4% (inactive); in experiment [10] (10 µM) it was 61.9% (inactive); in [9] (10 µM unless noted), 77.2% (inactive).

In the case of `CC1CCC2(NC1)OC1CC3C4CCC5CC(OC6OC(CO)C(OC7OC(CO)C(O)C(OC8OCC(O)C(O)C8O)C7OC7OC(CO)C(O)C(O)C7O)C(O)C6O)CCC5(C)C4CCC3(C)C1C2C` (stereo not drawn), the growth in experiment [10] (100 µM) is -86% (active) and -100% (active).

In the case of `CCC1(O)CC(OC2CC(N(C)C)C(OC3CC4OC5CC(=O)C(C)OC5OC4C(C)O3)C(C)O2)c2c(cc3c(c2O)C(=O)c2c(O)ccc(O)c2C3=O)C1C(=O)OC` (stereo not drawn), the growth in experiment [1] (10 µM unless noted) is -16.1% (active); in [2] (10 µM unless noted), -53.9% (active); in experiment [3] (10 µM unless noted), 16.1% (inactive); in experiment [4] (10 µM unless noted), 4.8% (active); in [5] (10 µM unless noted), -20% (active); in [6] (10 µM unless noted) it was -2.73% (active). For the same compound, the growth was -76.3% (active) in [7] (10 µM unless noted), -11.4% (active) in experiment [8] (10 µM unless noted), 2.21% (active) in [10] (10 µM) and -2.93% (active) in [9] (10 µM unless noted).

Take `CC[C@@]1(O)C[C@H](OC2CC(N(C)C)C(O)C(C)O2)c2c(O)c3c(c(O)c2[C@H]1OC1CC(N(C)C)C(O)C(C)O1)C(=O)c1cccc(O)c1C3=O` (stereo partly drawn): the growth in experiment [1] (10 µM unless noted) was -21% (active); in [2] (10 µM unless noted), -57.2% (active); in experiment [3] (10 µM unless noted), 24.2% (inactive); in experiment [4] (10 µM unless noted), 1.09% (active); in [5] (10 µM unless noted), -12.7% (active); in experiment [6] (10 µM unless noted), 1.62% (active). For the same compound, the growth in experiment [7] (10 µM unless noted) is -61.3% (active); in experiment [8] (10 µM unless noted), -0.489% (active); in experiment [10] (10 µM), -8.26% (active); in experiment [9] (10 µM unless noted), -3.79% (active).

On to `Cc1cc(N=Nc2ccccc2C)ccc1N`, for which the growth was 84.7% (inactive) in [1] (10 µM unless noted); 69.2% (inactive) in [2] (10 µM unless noted); 99.1% (inactive) in experiment [3] (10 µM unless noted); 73.2% (inactive) in experiment [4] (10 µM unless noted); 79.4% (inactive) in experiment [5] (10 µM unless noted); 59% (inactive) in [6] (10 µM unless noted). Besides, the growth was 69.7% (inactive) in experiment [7] (10 µM unless noted), 84.7% (inactive) in experiment [8] (10 µM unless noted), 58.7% (inactive) in experiment [10] (10 µM) and 78.1% (inactive) in experiment [9] (10 µM unless noted).

Take `COc1cccc2c1cc([N+](=O)[O-])c1c(C(=O)O)cc3c(c12)OCO3`: the growth was 106% (inactive) and 85.3% (inactive) in experiment [1] (10 µM unless noted); 82.8% (inactive) and 141% (inactive) in experiment [2] (10 µM unless noted); 86% (inactive) and 95.1% (inactive) in [3] (10 µM unless noted); 76.5% (inactive) and 103% (inactive) in experiment [4] (10 µM unless noted); 70.7% (inactive) and 104% (inactive) in experiment [5] (10 µM unless noted); 91.3% (inactive) and 84.2% (inactive) in experiment [6] (10 µM unless noted). For the same compound, the growth is 91.7% (inactive) and 102% (inactive) in [7] (10 µM unless noted); 79.5% (inactive) and 109% (inactive) in experiment [8] (10 µM unless noted); 38.2% (inactive) and 94% (inactive) in experiment [10] (10 µM); 15.3% (inactive) and 2.6% (active) in experiment [10] (100 µM); 72.4% (inactive) and 92.3% (inactive) in [9] (10 µM unless noted).

As for `C[C@H]1CCC/C=C/[C@@H]2C[C@H](O)C[C@H]2[C@H](O)/C=C/C(=O)O1`, the growth is 32.1% (inactive) in experiment [1] (10 µM unless noted); -30.5% (active) in experiment [2] (10 µM unless noted); 35.9% (inactive) in experiment [3] (10 µM unless noted); -37.4% (active) in [4] (10 µM unless noted); 7.27% (active) in experiment [5] (10 µM unless noted); -26.1% (active) in [6] (10 µM unless noted). Further, the growth in experiment [7] (10 µM unless noted) is 2.5% (active); in experiment [8] (10 µM unless noted), -20.4% (active); in experiment [10] (10 µM), -11.9% (active); in experiment [9] (10 µM unless noted) it was -70.8% (active).

Regarding `CC(=O)O[C@H]1C[C@@H]2OC3C=C(C)CCC3(C)[C@@]1(C)[C@@]21CO1` (stereo partly drawn), the growth is 6.22% (active) and 5.12% (active) in experiment [1] (10 µM unless noted); -5.17% (active) and -15.1% (active) in [2] (10 µM unless noted); 5.54% (active) and -8.41% (active) in experiment [3] (10 µM unless noted); -17.6% (active) and -41.3% (active) in experiment [4] (10 µM unless noted); -14% (active) and -10.5% (active) in experiment [5] (10 µM unless noted); -4.55% (active) and -14.4% (active) in experiment [6] (10 µM unless noted). In addition, the growth in experiment [7] (10 µM unless noted) was -28.8% (active) and -11.6% (active); in experiment [8] (10 µM unless noted), 0.513% (active) and -7.31% (active); in experiment [10] (10 µM) it was -0.46% (active) and -15% (active); in [9] (10 µM unless noted), -22.5% (active) and -18.6% (active).

On to `Oc1cccc2cccnc12`, for which the growth in experiment [1] (10 µM unless noted) was 89.4% (inactive); in experiment [2] (10 µM unless noted), 60.6% (inactive) and 120% (inactive) and 114% (inactive); in experiment [3] (10 µM unless noted), 107% (inactive) and 97.8% (inactive) and 99.9% (inactive); in [4] (10 µM unless noted), -6.09% (active) and 105% (inactive) and 104% (inactive); in experiment [5] (10 µM unless noted), 83% (inactive) and 108% (inactive) and 114% (inactive); in [6] (10 µM unless noted), 29% (inactive) and 95.8% (inactive) and 97.9% (inactive). The growth is 106% (inactive) and 113% (inactive) and 101% (inactive) in [7] (10 µM unless noted); 48.2% (inactive) and 100% (inactive) and 103% (inactive) in experiment [8] (10 µM unless noted); 1.86% (active) and 103% (inactive) and 104% (inactive) in experiment [10] (10 µM); 47.6% (inactive) and 108% (inactive) and 113% (inactive) in experiment [9] (10 µM unless noted).
